These results are taken from article PMC5540273 (PLoS ONE, 2017).

What all share (conditions): concentration: 1 μM,replicates: in singlicate; n = 1
Experiment [1] relates to JAK1(JH2domain-pseudokinase).
Experiment [2] has as its system JAK2(JH1domain-catalytic).
Experiment [3] deals with JAK3(JH1domain-catalytic).
In experiment [4] the test system is T1, JNK1.
T1 construct: gene MAPK8

For experiment [5], the system named is T2, JNK2.
T2 construct: gene MAPK9

For experiment [6], the system named is T3, JNK3.
T3 construct: gene MAPK10

For experiment [7], the system named is KIT-autoinhibited.
Experiment [8] has as its system KIT.
For experiment [9], the system named is LATS1.
In experiment [10] the test system is LATS2.
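Further: KINOMEscan kinase panel screen.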

With `CCNCC(Cc1ccccc1)NC(=O)c1cc(Br)c(-c2ccnc3[nH]ccc23)s1.Cl.Cl` (centres unmarked) [GSK1383280], the “%Inh” value was 0% in experiment [1]; 82% in experiment [2]; 87% in experiment [3]; 33% in experiment [4]; 10% in experiment [5]; 1% in [6]. Besides, the “%Inh” value came to 0% in [7], 50% in [8], 43% in experiment [9] and 82% in [10].

Consider `CCn1c(-c2nonc2N)nc2cncc(Br)c21` [SB-738004], for which the “%Inh” value is listed as 0% in [1]; 34% in [2]; 62% in [3]; 0% in experiment [4]; 0% in experiment [5]; 2% in experiment [6]. Also, the “%Inh” value in [7] was determined as 55%; in experiment [8], 32%; in experiment [9], 0%; in experiment [10], 79%.

Consider `CCn1c(-c2nonc2N)nc2cncc(CNC3CCNCC3)c21.Cl` [SB-747651], for which the “%Inh” value in [1] is listed as 0%; in experiment [2], 19%; in experiment [3] it was 0%; in experiment [4], 25%; in experiment [5], 6%; in [6], 3%. Besides, the “%Inh” value in experiment [7] came to 0%; in experiment [8] it was 0%; in experiment [9] it was 0%; in [10], 53%.

In the case of `CCOC(=O)N1CCC(n2cnc(-c3ccc(F)cc3)c2-c2ccnc(N)n2)CC1` [SB-219952], the “%Inh” value in experiment [1] is on record as 42%; in [2], 32%; in [3] it was 0%; in experiment [4], 77%; in experiment [5] it was 96.8%; in experiment [6], 98.4%. The “%Inh” value was 8% in experiment [7], 40% in experiment [8], 0% in experiment [9] and 0% in experiment [10].

As to `Cc1cccc(-c2nc(Nc3ccncc3)c3sccc3n2)n1` [GW869641], the “%Inh” value in experiment [1] is given as 90.2%; in [2], 67%; in experiment [3], 57%; in [4] it was 46%; in experiment [5] it was 85%; in [6], 94.6%. Further, the “%Inh” value is 21% in [7], 22% in experiment [8], 11% in experiment [9] and 33% in experiment [10].

Take `C[C@@H](Oc1cc(-n2cnc3ccc(-c4ccncc4)cc32)sc1C(N)=O)c1ccccc1Cl` [GSK483724]: the “%Inh” value in experiment [1] stood at 0%; in [2] it was 19%; in experiment [3] it was 0%; in [4] it was 45%; in [5] it was 27%; in experiment [6], 18%. Also, the “%Inh” value in experiment [7] is listed as 6%; in [8], 36%; in experiment [9], 3%; in [10], 54%.

As to `Cc1ccc(Nc2ccnc(Nc3ccc4c(c3)CS(=O)(=O)C4)n2)cc1O.Cl` [GW579362], the “%Inh” value is on record as 99.1% in experiment [1]; 99.1% in [2]; 98.2% in experiment [3]; 98.4% in experiment [4]; 87% in experiment [5]; 95.1% in [6]. For the same compound, the “%Inh” value is 41% in experiment [7], 99.8% in experiment [8], 0% in experiment [9] and 21% in experiment [10].

Turning to `CC(C)S(=O)(=O)N1CCN(Cc2ccc3c(c2)nc(NC(=O)c2ccsc2)n3C[C@H](O)c2ccccc2)CC1` [GW635815], the “%Inh” value in experiment [1] was 0%; in [2] it was 77%; in [3] it was 54%; in experiment [4], 19%; in experiment [5], 10%; in experiment [6], 15%. Besides, the “%Inh” value in experiment [7] is reported as 20%; in experiment [8], 87%; in experiment [9], 0%; in experiment [10], 0%.

With `NC(=O)c1ccc(-c2cc3ncnc(SCC(=O)O)c3s2)cc1`, the “%Inh” value was determined as 50% in [1]; 0% in experiment [2]; 22% in experiment [3]; 22% in experiment [4]; 0% in [5]; 0% in experiment [6]. The “%Inh” value turned out to be 22% in experiment [7], 68% in experiment [8], 0% in experiment [9] and 0% in experiment [10].

For the compound `Cl.Nc1n[nH]c2cc(-c3ccccn3)ccc12` [GSK2189892], the “%Inh” value was found to be 14% in experiment [1]; 31% in experiment [2]; 0% in [3]; 0% in experiment [4]; 0% in experiment [5]; 0% in experiment [6]. The “%Inh” value in experiment [7] came out at 0%; in experiment [8] it was 4%; in [9], 0%; in experiment [10] it was 9%.

`Cn1ccc2ncnc(Oc3ccc(NC(=O)Nc4ccnc(C(F)(F)F)c4)c(Cl)c3)c21`: the “%Inh” value in experiment [1] is listed as 1%; in experiment [2], 0%; in experiment [3] it was 2%; in experiment [4], 0%; in experiment [5], 0%; in experiment [6] it was 0%. In addition, the “%Inh” value was determined as 22% in experiment [7], 99.8% in experiment [8], 11% in experiment [9] and 0% in experiment [10].

`CN(c1cccc(CNc2nc(Nc3ccc4c(c3)CC(=O)N4)ncc2C(F)(F)F)c1)S(C)(=O)=O`: the “%Inh” value in experiment [1] is 79%; in experiment [2], 98.1%; in [3] it was 100%; in experiment [4], 40%; in experiment [5], 31%; in [6], 35%. The “%Inh” value is listed as 31% in [7], 57% in experiment [8], 29% in experiment [9] and 24% in [10].

As to `C[C@@H]1CCN(C(=O)N2CCCC2)C[C@@H]1N(C)c1ncnc2[nH]ccc12`, the “%Inh” value turned out to be 31% in [1]; 100% in experiment [2]; 99.6% in [3]; 14% in experiment [4]; 8% in experiment [5]; 3% in experiment [6]. Moreover, the “%Inh” value in experiment [7] is reported as 23%; in [8], 0%; in [9] it was 0%; in experiment [10] it was 10%.

`NC(=O)Nc1sc(-c2ccc(F)cc2)cc1C(N)=O` [GW789449]: the “%Inh” value stood at 100% in experiment [1]; 99.1% in [2]; 96.1% in experiment [3]; 55% in experiment [4]; 0% in experiment [5]; 20% in experiment [6]. The “%Inh” value in experiment [7] came to 48%; in [8] it was 65%; in experiment [9] it was 2%; in experiment [10], 0%.

Turning to `Cc1cccc2c(-c3ccncc3)c(-c3ccc(F)cc3)nn12.Cl` [GW461487], the “%Inh” value in experiment [1] turned out to be 19%; in experiment [2], 0%; in [3] it was 0%; in experiment [4], 48%; in experiment [5], 90%; in [6] it was 94%. Also, the “%Inh” value in experiment [7] came to 0%; in experiment [8] it was 4%; in experiment [9] it was 0%; in experiment [10], 13%.

In the case of `C[C@@H]1CNc2c(sc3ccc4nc(-c5ccc(O)cc5)ccc4c23)C(=O)N1`, the “%Inh” value in experiment [1] is on record as 36%; in experiment [2], 53%; in [3], 94.6%; in experiment [4] it was 18%; in experiment [5], 0%; in experiment [6] it was 6%. Besides, the “%Inh” value came to 0% in experiment [7], 54% in [8], 17% in [9] and 13% in experiment [10].

Regarding `CN(c1ccccc1CNc1nc(Nc2ccc3c(c2)CC(=O)N3)ncc1C(F)(F)F)S(C)(=O)=O`, the “%Inh” value in experiment [1] came to 66%; in [2] it was 98.6%; in experiment [3], 99.2%; in [4] it was 64%; in [5] it was 66%; in experiment [6], 63%. The “%Inh” value in experiment [7] is given as 0%; in [8], 38%; in [9] it was 65%; in experiment [10], 76%.
